POLH inh: qHTS for Inhibitors of Polymerase Eta. AID 588591, 2011. recombinant Pol eta, fluorescent DNA replication assay. DNA polymerase eta (Homo sapiens), Q9Y253. Potency, µM (series often up to 114 µM), hits mostly inhibitors. 1.2% of 390,000 active
Target sequence (Q9Y253 whole entry, looked up): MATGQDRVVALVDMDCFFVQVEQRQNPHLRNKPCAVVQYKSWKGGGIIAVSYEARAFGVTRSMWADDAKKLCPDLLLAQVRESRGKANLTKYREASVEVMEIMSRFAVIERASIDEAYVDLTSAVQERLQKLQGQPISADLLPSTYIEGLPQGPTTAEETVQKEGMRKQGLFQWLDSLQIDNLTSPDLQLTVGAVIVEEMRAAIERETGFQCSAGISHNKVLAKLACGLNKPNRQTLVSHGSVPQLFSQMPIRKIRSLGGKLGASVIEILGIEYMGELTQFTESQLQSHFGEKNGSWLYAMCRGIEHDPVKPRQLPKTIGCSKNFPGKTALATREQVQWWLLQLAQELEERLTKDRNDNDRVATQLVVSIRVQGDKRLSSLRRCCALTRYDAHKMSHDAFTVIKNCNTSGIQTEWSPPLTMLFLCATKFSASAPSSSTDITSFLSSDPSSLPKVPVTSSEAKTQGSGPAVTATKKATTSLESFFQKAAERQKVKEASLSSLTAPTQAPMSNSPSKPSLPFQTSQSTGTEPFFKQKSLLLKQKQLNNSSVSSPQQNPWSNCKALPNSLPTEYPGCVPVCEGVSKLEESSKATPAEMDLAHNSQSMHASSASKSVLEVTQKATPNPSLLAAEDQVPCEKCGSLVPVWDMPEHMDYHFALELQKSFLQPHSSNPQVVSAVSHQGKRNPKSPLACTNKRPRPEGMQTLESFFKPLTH
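Fluorescent replication assay: 50 nM final substrate added after a 15 min room-temperature compound preincubation with 10 nM enzyme. Signal taken at 0 min and again at 10 min.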
POLI inh: qHTS for Inhibitors of Polymerase Iota; Potency, µM (doses to about 115 µM), hits mostly inhibitors; 1% of 390,000 active; Pol iota fluorescent replication assay, 10 min; AID 588590, 2011
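Pol iota at 10 nM preincubated 15 min with compounds at room temperature; reaction started with fluorescent substrate, 50 nM final. Fluorescence read kinetically at 0 and 10 min; buffer-only wells as negative control.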
POLK inh: qHTS for Inhibitors of Polymerase Kappa | Potency, µM (highest dose often 107 µM), usual class: inhibitors | purified Pol kappa, fluorescent DNA synthesis assay, 10 min | 0.53% of 400,000 active | AID 588579, 2011 | DNA polymerase kappa (Homo sapiens), Q9UBT6
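Kinetic fluorescence screen: compound preincubated 15 min RT with 10 nM enzyme; 50 nM substrate (final) initiates; reads at 0/10 min.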
FEN1 inh: qHTS Assay for the Inhibitors of Human Flap endonuclease 1 (FEN1); 0.35% of 390,000 active; AID 588795, 2011; Recombinant FEN1 flap cleavage, fluorescence, 15 min; Potency, µM (doses to about 114 µM), most hits filed as inhibitors; also: nearly all actives have a fitted effect of over 65% in size
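Nuclease activity of 10 nM FEN1 was measured after 15 min of room-temperature exposure to titrated compounds, by adding 50 nM flap substrate and reading plates at 0 and 15 min.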
Pol beta inh: qHTS Assay for Inhibitors of DNA Polymerase Beta; Pol beta primer extension/strand displacement, fluorescence kinetic; 1.3% of 340,000 active; Potency, µM (doses to about 114 µM), hits mostly inhibitors; AID 485314, 2010; P06746
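10 nM enzyme + cpd, 15 min RT; start with substrate 50 nM final; read 0 min and after 10 min RT. Corrected, normalized data; 4-parameter Hill curve fit.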
WRN inhibitor: qHTS for Inhibitors of WRN Helicase; WRN helicase unwinding, fluorescent forked duplex, kinetic; Potency, µM (highest dose often 114 µM), actives largely listed as inhibitors; 0.46% of 360,000 active; AID 651768, 2012; also: nearly all actives have a fitted effect of over 55% in size
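Enzyme (20 nM final) and test compound sit together 15 min at room temperature before substrate addition. Substrate is a single-forked duplex oligonucleotide (100 nM) labelled with fluorophore and quencher, with 2 mM ATP; helicase unwinding raises red fluorescence, read kinetically.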
Large screens that a line does not name were inactive. Rows were chosen to be rich in hits. Some 2.4% of all compounds tested hit in one or more screens of this group. Calls follow the shape of the dose curve; as a rule, active = well fitted curve in the direction sought with a large enough effect; inconclusive = small, poorly fitted or top-dose-only effect, or another doubt; inactive = no such curve, though single readings can be large; an effect the other way counts as inactive or inconclusive.

CCOC(=O)c1c(S(=O)(=O)NCC(=O)N(C)c2ccc(C)cc2)c(C)n(C)c1C	POLH inh 45µM (no result: WRN inhibitor)
Cc1cc([N+](=O)[O-])nn1CC(=O)N1CCCc2ccccc21	none
Cc1nc2sccn2c(=O)c1Cl	none
O=C1C=CC(=O)c2c(O)c(Cl)c(Cl)c(O)c21	POLK inh 7.1µM (no result: POLH inh, POLI inh, FEN1 inh, Pol beta inh, WRN inhibitor)
O=C(c1ccc2c(c1)N(Cc1cccc(F)c1)C(=O)c1ccccc1S2)N1CCOCC1	POLH inh inconclusive, POLI inh inconclusive, Pol beta inh 50µM (no result: WRN inhibitor)
O=[N+]([O-])c1ccc(S(=O)(=O)Nc2nc(-c3ccccc3)cs2)cc1	Pol beta inh inconclusive
Cc1ccc2c(c1)nnn2C1CCN(S(=O)(=O)c2ccc(C(=O)NC3CCCC3)cc2)CC1	none
C=Cc1c(C)/c2[n-]/c1=C\c1[n-]c(c(CC)c1C)/C=c1\[n-]c3c(c1C)C(=O)C(C(=O)[O-])C=3c1[n-]c(c(C)c1CCC(=O)[O-])\C=2.[Cu].[Na+].[Na+] (centres undefined)	POLK inh 0.891µM (no result: POLH inh, POLI inh, FEN1 inh, Pol beta inh, WRN inhibitor)
CCCc1ccc(/C=C2\C(=O)c3ccccc3C(O)=C2C(=O)OCC)cc1	none (no result: POLH inh, POLI inh, POLK inh, FEN1 inh, WRN inhibitor)
CC(=O)c1cccc(NC(=O)c2cc(C)nc3c2c(C)nn3-c2cccc(Cl)c2C)c1	none (no result: WRN inhibitor)
COCCN(C(=O)COC(=O)/C=C/c1ccco1)c1c(N)n(Cc2ccccc2)c(=O)[nH]c1=O	POLH inh inconclusive, POLI inh inconclusive, Pol beta inh 28µM
O=C(CCC1CCCC1)NNC(=O)c1cc2ccccc2cc1O	POLI inh inconclusive, Pol beta inh 50µM
COc1cc(C2NC(=O)c3ccccc3O2)ccc1OC(C)C (centres undefined)	WRN inhibitor inconclusive
N#Cc1c(Cl)nc(N/N=C/c2ccccc2)c(Cl)c1Cl	Pol beta inh 20µM
COc1ccc(OCC(=O)Nc2ccc3c(c2)nc(CCn2ccccc2=O)n3C)cc1	POLI inh 56µM, Pol beta inh inconclusive
CCN(CC)c1ccc2cc(-c3nnc(-c4cccc(Cl)c4)o3)c(=O)oc2c1	POLI inh 89µM, POLK inh inconclusive (no result: WRN inhibitor)
O=c1/c(=C\c2cc([N+](=O)[O-])cc([N+](=O)[O-])c2O)sc2nc3ccccc3n12	POLH inh inconclusive, POLI inh inconclusive, POLK inh inconclusive, FEN1 inh 56µM, Pol beta inh 18µM, WRN inhibitor 35µM
N#Cc1c(-c2ccc(F)cc2)cc(-c2ccccc2)nc1SCC(=O)NCC(=O)O	POLI inh inconclusive, FEN1 inh inconclusive, Pol beta inh 45µM
CCOC(=O)c1ccccc1NC(=O)Cn1c(=O)n(Cc2ccc(C(=O)NCc3ccc4c(c3)OCO4)cc2)c(=O)c2ccccc21	none (no result: WRN inhibitor)
CCOc1ccc(Oc2ccccc2NS(=O)(=O)c2ccc(CCC(=O)O)cc2)cc1	POLH inh 35µM (no result: Pol beta inh)
CCN(CC)CCN1C(=O)C(O)=C(C(C)=O)C1c1ccccc1 (centres undefined)	none (no result: POLH inh, POLI inh, POLK inh, FEN1 inh, WRN inhibitor)
Cc1cccc(CNC(=O)C2CCC(=O)N(CC3CCCCC3)C2)c1 (centres undefined)	none (no result: POLI inh, POLK inh, FEN1 inh, Pol beta inh)
Cc1ccc(CSc2oc(-c3ccco3)nc2S(=O)(=O)c2ccc(Br)cc2)cc1	POLI inh 56µM, POLK inh inconclusive (no result: WRN inhibitor)
Cc1c(OCC(N)=O)ccc2c(-c3ccccc3)cc(=O)oc12	POLH inh inconclusive, FEN1 inh inconclusive, WRN inhibitor 50µM
CCCCNC(=O)c1sc(=S)n2c1[nH]c(=O)c1ccc(C(=O)NCCc3ccc(OC)c(OC)c3)cc12	POLH inh 18µM, POLI inh 14µM, POLK inh inconclusive, Pol beta inh inconclusive
O=C(COC(=O)CNC(=O)c1ccccc1)Nc1ccccc1Cl	none
NC(=S)n1[nH]c(-c2ccc([N+](=O)[O-])cc2)c(N=Nc2ccc(O)cc2)c1=O	POLH inh inconclusive, POLI inh inconclusive, POLK inh inconclusive
COc1ccc(-c2c[n+](CC(=O)c3ccccc3)c3n2CCCCC3)cc1	none
